For part of these data: Measured potencies and affinities stand elsewhere.

Holding throughout (set-up): scale not given: direction of the effect not stated beside the values
The target of experiment [1] is Protein translocase subunit SecA (Escherichia coli (strain K12)) (UniProt P10408). Nature of the experiment: Assay to Identify E. coli SecA ATPase Inhibitors. To be noted: 30 µM. The class given is functional.
For experiment [2], the target named is T1, Ubiquitin-activating enzyme e1, putative (Leishmania donovani (strain BPK282A1)) (UniProt E9BSI1).
T1 sequence (whole entry): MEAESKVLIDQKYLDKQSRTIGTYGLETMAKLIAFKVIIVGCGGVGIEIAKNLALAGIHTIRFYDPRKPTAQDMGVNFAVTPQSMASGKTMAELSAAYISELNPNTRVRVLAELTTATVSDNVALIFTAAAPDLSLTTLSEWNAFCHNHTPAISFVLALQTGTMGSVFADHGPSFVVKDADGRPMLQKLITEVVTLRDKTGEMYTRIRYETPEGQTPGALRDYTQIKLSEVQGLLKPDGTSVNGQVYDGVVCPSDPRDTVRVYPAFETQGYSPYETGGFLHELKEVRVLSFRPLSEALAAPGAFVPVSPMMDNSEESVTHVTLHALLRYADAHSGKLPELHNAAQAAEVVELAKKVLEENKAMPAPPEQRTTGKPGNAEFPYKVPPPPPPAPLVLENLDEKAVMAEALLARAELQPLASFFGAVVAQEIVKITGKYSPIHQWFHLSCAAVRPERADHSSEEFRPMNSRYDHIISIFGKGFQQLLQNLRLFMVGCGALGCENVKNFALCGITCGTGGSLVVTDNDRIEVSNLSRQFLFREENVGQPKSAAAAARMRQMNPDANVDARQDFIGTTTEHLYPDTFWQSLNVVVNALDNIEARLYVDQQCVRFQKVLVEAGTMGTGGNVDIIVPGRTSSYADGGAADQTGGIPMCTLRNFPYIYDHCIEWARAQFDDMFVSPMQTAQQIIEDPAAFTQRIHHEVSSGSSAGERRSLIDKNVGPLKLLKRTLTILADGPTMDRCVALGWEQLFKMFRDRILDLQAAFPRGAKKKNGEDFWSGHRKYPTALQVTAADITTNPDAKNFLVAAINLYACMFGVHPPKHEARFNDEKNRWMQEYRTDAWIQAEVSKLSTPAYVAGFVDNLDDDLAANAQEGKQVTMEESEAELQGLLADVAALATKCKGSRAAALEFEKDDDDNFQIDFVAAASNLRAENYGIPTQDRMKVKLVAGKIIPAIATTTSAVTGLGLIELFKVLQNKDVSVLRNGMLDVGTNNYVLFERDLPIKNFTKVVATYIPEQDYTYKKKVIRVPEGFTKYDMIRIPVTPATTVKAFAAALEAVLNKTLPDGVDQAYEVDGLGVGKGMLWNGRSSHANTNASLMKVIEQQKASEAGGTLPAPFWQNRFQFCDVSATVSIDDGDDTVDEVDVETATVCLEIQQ
Nature of the experiment: Leishmania donovani Ubiquitin Activating Enzyme (LdE1). Conditions: 30 µM. The class given is functional.

Experiment [3] has as its target T2, Aspartate--tRNA(Asp/Asn) ligase (Mycobacterium tuberculosis (strain ATCC 25618 / H37Rv)) (UniProt P9WFW3). Also: in the data most compounds retested in dose-response had high values.
T2 sequence (whole entry): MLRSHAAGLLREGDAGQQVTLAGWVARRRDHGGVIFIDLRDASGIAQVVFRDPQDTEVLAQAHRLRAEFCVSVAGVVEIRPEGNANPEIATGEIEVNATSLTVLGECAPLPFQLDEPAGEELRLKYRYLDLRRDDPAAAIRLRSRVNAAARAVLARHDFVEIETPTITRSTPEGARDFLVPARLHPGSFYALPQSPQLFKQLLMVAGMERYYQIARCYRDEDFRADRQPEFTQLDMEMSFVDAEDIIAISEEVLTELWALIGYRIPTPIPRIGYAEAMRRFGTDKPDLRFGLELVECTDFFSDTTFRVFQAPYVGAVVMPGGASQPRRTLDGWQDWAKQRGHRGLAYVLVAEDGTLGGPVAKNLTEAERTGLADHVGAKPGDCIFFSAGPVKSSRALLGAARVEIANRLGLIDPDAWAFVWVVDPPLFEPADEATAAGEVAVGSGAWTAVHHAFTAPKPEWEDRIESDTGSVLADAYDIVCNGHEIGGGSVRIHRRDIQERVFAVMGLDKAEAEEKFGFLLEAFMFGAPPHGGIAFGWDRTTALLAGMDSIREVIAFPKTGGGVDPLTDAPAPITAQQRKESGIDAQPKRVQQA
Description: Assay for Asp RNA synthetase-1 from Mycobacterium tuberculosis. In kind it is functional. Conditions: 30 µM.

In experiment [4] the target is Sialic acid-binding Ig-like lectin 9 (Homo sapiens) (UniProt Q9Y336). Nature of the experiment: Hs-Siglec9 ALPHAscreen SOP 20170721. To be noted: 10 µM.
A further experiment has as its system Trypanosoma cruzi. Nature of the experiment: Trypanosoma cruzi phosphomannomutase and mannose-1-phosphate guanylyltransferase assay. In kind it is functional. To be noted: 10 µM.
The target in experiment [5] is T3, Arginase-2, mitochondrial (Homo sapiens) (UniProt P78540).
T3 sequence (whole entry): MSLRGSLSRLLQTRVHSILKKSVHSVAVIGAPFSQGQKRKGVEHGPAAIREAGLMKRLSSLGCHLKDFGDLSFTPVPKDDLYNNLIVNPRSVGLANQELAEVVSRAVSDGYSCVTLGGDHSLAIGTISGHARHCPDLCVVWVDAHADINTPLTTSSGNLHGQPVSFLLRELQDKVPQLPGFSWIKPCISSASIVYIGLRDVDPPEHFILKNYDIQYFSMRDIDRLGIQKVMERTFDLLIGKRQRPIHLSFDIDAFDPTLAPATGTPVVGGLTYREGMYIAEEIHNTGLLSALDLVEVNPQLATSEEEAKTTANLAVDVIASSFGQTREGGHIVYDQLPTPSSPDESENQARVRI
Nature of the experiment: in vitro enzyme assay to detect the production of urea directly proportional to the activity of Arginase II. Also: in the data most compounds retested in dose-response had high values. In kind it is functional. Conditions: 33.3 µM.

In experiment [6] the target is T4, Proteasome subunit beta (Trypanosoma cruzi) (UniProt O96673).
T4 sequence (whole entry): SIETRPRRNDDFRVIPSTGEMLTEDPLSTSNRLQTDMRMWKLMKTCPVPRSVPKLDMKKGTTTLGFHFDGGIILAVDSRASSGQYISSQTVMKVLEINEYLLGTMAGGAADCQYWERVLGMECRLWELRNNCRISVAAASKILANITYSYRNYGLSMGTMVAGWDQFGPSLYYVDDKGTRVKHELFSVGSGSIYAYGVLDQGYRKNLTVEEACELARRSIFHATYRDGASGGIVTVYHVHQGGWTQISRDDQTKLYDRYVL
Description: Trypanosoma cruzi proteasome chymotrypsin-like activity (TcProtChymo) assay. Also: in the data most compounds retested in dose-response had high values. In kind it is functional. Conditions: 9.37 µM.

A further experiment is filed under the species Homo sapiens. Nature of the experiment: To identify inhibition of the IFN signalling (Jak-Stat) pathway via expression of an eGFP reporter gene under the control of an IFN-stimulated response element (ISRE) containing MxA promoter. In kind it is functional. Conditions: 30 µM. (In a reporter assay the amount or activity of a reporter protein is the signal.)

Experiment [7] deals with Shiga toxin 2 (Escherichia coli O157:H7) (UniProt P09385+P09386). Nature of the experiment: E. coli 0.157:H7 Shiga Toxin SOP - stx2 screening assay. The class given is functional. To be noted: 30 µM.
In experiment [8] the target is T5, Tyrosyl-tRNA synthetase, putative (Trypanosoma cruzi (strain CL Brener)) (UniProt Q4DSP6).
T5 sequence (whole entry): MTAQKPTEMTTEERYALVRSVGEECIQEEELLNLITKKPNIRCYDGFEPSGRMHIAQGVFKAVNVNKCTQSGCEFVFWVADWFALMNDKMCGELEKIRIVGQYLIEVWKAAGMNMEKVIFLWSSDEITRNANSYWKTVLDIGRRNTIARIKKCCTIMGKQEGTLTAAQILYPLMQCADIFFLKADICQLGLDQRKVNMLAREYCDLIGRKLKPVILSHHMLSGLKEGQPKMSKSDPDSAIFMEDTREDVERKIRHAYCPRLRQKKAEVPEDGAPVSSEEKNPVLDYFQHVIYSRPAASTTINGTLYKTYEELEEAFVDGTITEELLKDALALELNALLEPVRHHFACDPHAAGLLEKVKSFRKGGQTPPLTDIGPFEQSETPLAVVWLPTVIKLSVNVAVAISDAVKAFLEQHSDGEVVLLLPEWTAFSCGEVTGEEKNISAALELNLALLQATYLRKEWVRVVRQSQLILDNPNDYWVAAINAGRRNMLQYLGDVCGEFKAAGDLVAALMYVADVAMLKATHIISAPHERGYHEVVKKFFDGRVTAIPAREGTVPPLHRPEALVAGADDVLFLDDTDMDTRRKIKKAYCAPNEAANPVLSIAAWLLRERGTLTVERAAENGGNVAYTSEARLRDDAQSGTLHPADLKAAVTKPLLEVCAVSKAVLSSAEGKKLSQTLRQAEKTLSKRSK
Nature of the experiment: Trypanosoma cruzi tyrosyl tRNA synthetase (TcYRS) _High Tyrosine SOP. Also: in the data most compounds retested in dose-response had high values. In kind it is functional. To be noted: 30 µM.

Experiment [9] concerns the target T5, Tyrosyl-tRNA synthetase, putative (Trypanosoma cruzi (strain CL Brener)). Description: Trypanosoma cruzi tyrosyl tRNA synthetase (TcYRS) SOP. In kind it is functional. To be noted: 30 µM.
The target of experiment [10] is Chromo domain-containing protein 1 (Saccharomyces cerevisiae (strain ATCC 204508 / S288c) (Baker's yeast)) (UniProt P32657). Nature of the experiment: ScCHD-1 Enzyme Inhibition Assay. Also: in the data most compounds retested in dose-response had high values. The class given is functional. To be noted: 30 µM.
Chromo domain-containing protein 1 (Saccharomyces cerevisiae (strain ATCC 204508 / S288c) (Baker's yeast)), sequence (P32657 whole entry, the tested form may be a part): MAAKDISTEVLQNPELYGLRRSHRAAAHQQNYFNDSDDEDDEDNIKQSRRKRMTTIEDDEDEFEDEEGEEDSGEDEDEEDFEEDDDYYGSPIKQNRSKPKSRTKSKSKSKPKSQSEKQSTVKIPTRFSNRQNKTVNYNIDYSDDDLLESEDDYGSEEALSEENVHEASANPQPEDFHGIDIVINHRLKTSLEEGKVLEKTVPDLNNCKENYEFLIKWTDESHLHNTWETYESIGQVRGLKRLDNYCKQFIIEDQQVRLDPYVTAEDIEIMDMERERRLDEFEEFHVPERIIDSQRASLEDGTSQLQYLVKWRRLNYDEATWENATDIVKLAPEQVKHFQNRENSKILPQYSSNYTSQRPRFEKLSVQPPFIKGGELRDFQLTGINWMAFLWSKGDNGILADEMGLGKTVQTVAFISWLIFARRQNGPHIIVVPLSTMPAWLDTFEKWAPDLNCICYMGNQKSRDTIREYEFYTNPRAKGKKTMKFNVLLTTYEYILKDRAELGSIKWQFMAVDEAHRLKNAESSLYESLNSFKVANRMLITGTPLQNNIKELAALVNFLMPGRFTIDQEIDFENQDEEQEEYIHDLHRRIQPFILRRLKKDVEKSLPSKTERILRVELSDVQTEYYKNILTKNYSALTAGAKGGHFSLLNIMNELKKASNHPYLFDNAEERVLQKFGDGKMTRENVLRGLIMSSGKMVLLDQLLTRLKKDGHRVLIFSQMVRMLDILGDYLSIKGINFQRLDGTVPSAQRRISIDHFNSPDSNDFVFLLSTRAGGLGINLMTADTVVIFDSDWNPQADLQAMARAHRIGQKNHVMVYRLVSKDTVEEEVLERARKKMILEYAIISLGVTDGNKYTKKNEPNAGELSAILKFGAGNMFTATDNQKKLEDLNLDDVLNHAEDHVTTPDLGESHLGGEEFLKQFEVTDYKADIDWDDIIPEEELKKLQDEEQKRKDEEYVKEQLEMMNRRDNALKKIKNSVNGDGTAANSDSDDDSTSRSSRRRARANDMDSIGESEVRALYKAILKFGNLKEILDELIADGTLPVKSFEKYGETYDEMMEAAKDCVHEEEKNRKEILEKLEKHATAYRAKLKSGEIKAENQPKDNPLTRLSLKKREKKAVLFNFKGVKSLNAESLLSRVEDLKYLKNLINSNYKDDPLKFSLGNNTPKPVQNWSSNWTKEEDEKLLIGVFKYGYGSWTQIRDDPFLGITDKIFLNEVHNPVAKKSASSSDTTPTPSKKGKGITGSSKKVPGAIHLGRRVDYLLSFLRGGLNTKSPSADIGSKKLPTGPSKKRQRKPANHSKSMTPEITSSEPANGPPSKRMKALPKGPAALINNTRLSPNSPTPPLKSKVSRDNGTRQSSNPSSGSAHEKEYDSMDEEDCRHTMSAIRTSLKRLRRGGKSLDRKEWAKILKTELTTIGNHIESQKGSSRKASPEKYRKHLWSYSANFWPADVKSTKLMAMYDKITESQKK

Protein translocase subunit SecA (Escherichia coli (strain K12)), sequence (P10408 whole entry): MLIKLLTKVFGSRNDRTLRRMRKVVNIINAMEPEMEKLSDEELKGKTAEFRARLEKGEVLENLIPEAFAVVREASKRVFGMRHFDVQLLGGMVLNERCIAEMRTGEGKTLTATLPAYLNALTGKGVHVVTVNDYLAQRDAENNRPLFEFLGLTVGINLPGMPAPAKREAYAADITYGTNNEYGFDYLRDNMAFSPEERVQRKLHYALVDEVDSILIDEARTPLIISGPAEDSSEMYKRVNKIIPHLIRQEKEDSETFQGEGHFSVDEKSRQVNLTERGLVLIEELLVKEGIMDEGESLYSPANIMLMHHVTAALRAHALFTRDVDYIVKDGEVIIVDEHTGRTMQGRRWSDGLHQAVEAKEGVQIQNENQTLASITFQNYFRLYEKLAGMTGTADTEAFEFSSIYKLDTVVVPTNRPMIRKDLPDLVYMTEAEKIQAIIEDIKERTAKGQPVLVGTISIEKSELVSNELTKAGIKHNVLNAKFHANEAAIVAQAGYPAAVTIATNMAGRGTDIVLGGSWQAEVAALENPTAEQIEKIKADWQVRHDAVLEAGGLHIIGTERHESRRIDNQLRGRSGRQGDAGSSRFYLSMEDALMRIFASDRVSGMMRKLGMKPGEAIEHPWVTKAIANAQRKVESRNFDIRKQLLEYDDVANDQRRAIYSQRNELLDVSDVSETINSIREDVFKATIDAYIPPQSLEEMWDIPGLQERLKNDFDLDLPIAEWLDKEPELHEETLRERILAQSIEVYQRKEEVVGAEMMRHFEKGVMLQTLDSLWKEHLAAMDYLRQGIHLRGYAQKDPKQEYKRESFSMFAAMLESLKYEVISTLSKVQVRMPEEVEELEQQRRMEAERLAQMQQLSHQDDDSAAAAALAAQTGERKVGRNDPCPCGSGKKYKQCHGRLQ
Sialic acid-binding Ig-like lectin 9 (Homo sapiens), sequence (Q9Y336 whole entry): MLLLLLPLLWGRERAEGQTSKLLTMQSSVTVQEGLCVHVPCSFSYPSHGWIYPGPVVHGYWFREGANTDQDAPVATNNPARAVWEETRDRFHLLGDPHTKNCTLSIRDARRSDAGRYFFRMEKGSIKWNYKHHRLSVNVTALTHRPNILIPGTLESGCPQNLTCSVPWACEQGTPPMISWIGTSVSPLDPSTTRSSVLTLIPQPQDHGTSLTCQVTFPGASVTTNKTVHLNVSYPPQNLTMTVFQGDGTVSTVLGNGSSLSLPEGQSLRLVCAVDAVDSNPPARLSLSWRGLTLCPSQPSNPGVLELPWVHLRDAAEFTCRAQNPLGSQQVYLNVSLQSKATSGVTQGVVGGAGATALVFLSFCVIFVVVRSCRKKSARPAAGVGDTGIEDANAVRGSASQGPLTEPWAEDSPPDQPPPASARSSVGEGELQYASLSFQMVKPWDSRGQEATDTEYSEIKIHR

Take `COc1ccc(Cl)cc1CC(=O)N1CCN(CCO)CC1`: the Percent Effect is -6.68% in experiment [1]; 10.4% in experiment [2]; 1.78% in [3]; 0.349% in experiment [4]; -4.1% in the experiment with Trypanosoma cruzi; 4.71% in [5]. The Percent Effect is 0.877% in [6]; 12.1% in the experiment filed under Homo sapiens; -8.21% in [7]; -1.96% in experiment [8]; -2.35% in experiment [9]; 2.44% in experiment [10].
With `Cc1cccc(CN2C(=O)C[C@H]3[C@@H]2CCN3CC2CC2)n1`, the Percent Effect in experiment [1] was -1.8%; in experiment [2], -22.1%; in experiment [3], 3.32%; in [4], 2.35%; in the experiment with Trypanosoma cruzi, 0.563%; in experiment [5], 1.83%. Moreover, the Percent Effect is 12.3% in [6]; -5.79% in the experiment filed under Homo sapiens; 4.71% in experiment [7]; 12.6% in experiment [8]; 12.5% in experiment [9]; -5.44% in experiment [10].
For `NC(=O)CN1CCCN(C(=O)Cc2ccc3ccccc3c2)CC1`, the Percent Effect in experiment [1] was -7.48%; in experiment [2], 0%; in [3], 2.66%; in experiment [4], 1.74%; in the experiment on Trypanosoma cruzi, -13.2%; in [5] it was -6.21%. The Percent Effect in [6] was 0.594%; in the experiment filed under Homo sapiens, 24.3%; in experiment [7], -25.4%; in experiment [8], -0.526%; in [9] it was -5.13%; in experiment [10], -8.56%.
Regarding `O=C1C[C@H]2[C@H](CCN2Cc2ccccn2)N1CC1CC1`, the Percent Effect in experiment [1] was -3.35%; in experiment [2] it was 11.7%; in experiment [3] it was 1.05%; in experiment [4], -4.27%; with Trypanosoma cruzi, -5.25%; in [5], 5.02%. The Percent Effect was 12.4% in experiment [6]; 12.4% in the experiment listed under Homo sapiens; -21.2% in [7]; 6.76% in [8]; 2.5% in experiment [9]; -6.54% in [10].
`CC(C)c1nccc([C@H]2C[C@@H]3CCN(Cc4ccco4)C[C@H]3O2)n1`: the Percent Effect is -6.35% in experiment [1]; -3.9% in experiment [2]; 9.38% in experiment [3]; 3.38% in experiment [4]; 4.58% with Trypanosoma cruzi; -7.69% in experiment [5]. The Percent Effect was found to be 14.4% in experiment [6]; 3.14% in the experiment filed under Homo sapiens; 5.36% in experiment [7]; 6.84% in [8]; 15.4% in experiment [9]; 1.21% in experiment [10].

For the origin of these results see ChEMBL document CHEMBL3988442, “University of Dundee, Small-Polar-MMV Screening Library” (2021).
